{"source": "PubChem BioAssay (NCATS)", "assay_in_all_cases": "qHTS profiling for inhibitors of Plasmodium falciparum proliferation (AID 504749); also: nearly all actives have a fitted effect of over 60% in size", "settings_in_all_cases": "P. falciparum in erythrocytes, SYBR Green DNA, 72 h; series mostly up to 28.7 µM", "key": {"ATS95": {"tested_on": "ATS95", "summary_of_the_method": "(§1)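 Quantitative HTS: compounds pinned into medium, infected erythrocytes added (0.3% parasitemia, 2.5% hematocrit), 72 h culture at 37 C under 5% CO2. Saponin/Triton lysis with SYBR Green I, overnight RT, then fluorescence read.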"}, "C2A": {"tested_on": "C2A", "summary_of_the_method": "as §1"}, "CP237": {"tested_on": "CP237", "summary_of_the_method": "as §1"}, "CP238": {"tested_on": "CP238", "summary_of_the_method": "as §1"}, "CP250": {"tested_on": "CP250", "summary_of_the_method": "as §1"}, "CP256": {"tested_on": "CP256", "summary_of_the_method": "as §1"}, "CP262": {"tested_on": "CP262", "summary_of_the_method": "as §1"}, "CP265": {"tested_on": "CP265", "summary_of_the_method": "as §1"}, "CP268": {"tested_on": "CP268", "summary_of_the_method": "as §1"}, "CP269": {"tested_on": "CP269", "summary_of_the_method": "as §1"}, "CP325": {"tested_on": "CP325", "summary_of_the_method": "as §1"}, "CP329": {"tested_on": "CP329", "summary_of_the_method": "as §1"}, "CP335": {"tested_on": "CP335", "summary_of_the_method": "as §1"}, "Dd2": {"tested_on": "Dd2", "summary_of_the_method": "as §1"}, "ECU": {"tested_on": "ECU", "summary_of_the_method": "as §1"}, "GB4": {"tested_on": "GB4", "summary_of_the_method": "as §1"}, "P93_24": {"tested_on": "P93_24", "summary_of_the_method": "as §1"}, "PAD": {"tested_on": "PAD", "summary_of_the_method": "as §1"}, "PC26": {"tested_on": "PC26", "summary_of_the_method": "as §1"}, "SC27B": {"tested_on": "SC27B", "summary_of_the_method": "as §1"}}, "note": "Records with an inconclusive call do not appear. Where a call stands in place of a potency, no number is given. The source made the active and inactive calls. Calls follow the shape of the dose curve; as a rule, active = well fitted inhibition curve with a large enough effect; inconclusive = small, poorly fitted or top-dose-only effect; inactive = flat fitted curve, though single readings scatter. Potency is read from the fitted curve at half-maximal effect."}
{"compound": "O=C(O)c1ccccc1-c1c2cc(Br)c(=O)cc-2oc2[c]([Hg])c(O)c(Br)cc12", "values": [{"measurement": "Potency", "setting": "ATS95", "value": "inactive"}, {"measurement": "Potency", "setting": "C2A", "value": "inactive"}, {"measurement": "Potency", "setting": "CP237", "value": "inactive"}, {"measurement": "Potency", "setting": "CP238", "value": "inactive"}, {"measurement": "Potency", "setting": "CP250", "value": "inactive"}, {"measurement": "Potency", "setting": "CP256", "value": "inactive"}, {"measurement": "Potency", "setting": "CP262", "value": "inactive"}, {"measurement": "Potency", "setting": "CP265", "value": "inactive"}, {"measurement": "Potency", "setting": "CP268", "value": "inactive"}, {"measurement": "Potency", "setting": "CP269", "value": "inactive"}, {"measurement": "Potency", "setting": "CP325", "value": "inactive"}, {"measurement": "Potency", "setting": "CP329", "value": "inactive"}, {"measurement": "Potency", "setting": "CP335", "value": "inactive"}, {"measurement": "Potency", "setting": "Dd2", "value": "inactive"}, {"measurement": "Potency", "setting": "ECU", "value": "inactive"}, {"measurement": "Potency", "setting": "GB4", "value": "inactive"}, {"measurement": "Potency", "setting": "P93_24", "value": "inactive"}, {"measurement": "Potency", "setting": "PAD", "value": "inactive"}, {"measurement": "Potency", "setting": "PC26", "value": "inactive"}, {"measurement": "Potency", "setting": "SC27B", "value": "inactive"}]}
{"compound": "CC(C)[C@@]1(NC(=O)[C@H]2CC3c4cccc5[nH]cc(c45)C[C@H]3N(C)C2)O[C@@]2(O)C3CCCN3C(=O)[C@@H](Cc3ccccc3)N2C1=O", "note": "(stereo not given in full)", "values": [{"measurement": "Potency", "setting": "ATS95", "value": "3.16 µM (active)"}, {"measurement": "Potency", "setting": "C2A", "value": "6.31 µM (active)"}, {"measurement": "Potency", "setting": "CP237", "value": "1.26 µM (active)"}, {"measurement": "Potency", "setting": "CP238", "value": "3.98 µM (active)"}, {"measurement": "Potency", "setting": "CP250", "value": "12.6 µM (active)"}, {"measurement": "Potency", "setting": "CP256", "value": "7.94 µM (active)"}, {"measurement": "Potency", "setting": "CP262", "value": "12 µM (active)"}, {"measurement": "Potency", "setting": "CP265", "value": "4.47 µM (active)"}, {"measurement": "Potency", "setting": "CP268", "value": "10.7 µM (active)"}, {"measurement": "Potency", "setting": "CP269", "value": "4.26 µM (active)"}, {"measurement": "Potency", "setting": "CP325", "value": "9.53 µM (active)"}, {"measurement": "Potency", "setting": "CP329", "value": "13.5 µM (active)"}, {"measurement": "Potency", "setting": "CP335", "value": "3.79 µM (active)"}, {"measurement": "Potency", "setting": "Dd2", "value": "2.82 µM (active)"}, {"measurement": "Potency", "setting": "ECU", "value": "1.41 µM (active)"}, {"measurement": "Potency", "setting": "GB4", "value": "3.01 µM (active)"}, {"measurement": "Potency", "setting": "P93_24", "value": "0.891 µM (active)"}, {"measurement": "Potency", "setting": "PAD", "value": "1.12 µM (active)"}, {"measurement": "Potency", "setting": "PC26", "value": "1.51 µM (active)"}, {"measurement": "Potency", "setting": "SC27B", "value": "2 µM (active)"}]}
